Test results from PubChem BioAssay (NCI).
This is part of a sample that, as a whole, favours compounds with a hit. Of some 83,000 tested, about 20% had one in any assay.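 Cell lines were cultured in 96-well plates, exposed to a single compound concentration, and assessed for percent growth 48 hours later.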 Values without a mark were called inactive. Active and inactive are the calls of the source. The calls were made as follows: active = growth percent below 10; inactive = the rest.

Experiments:
Test in all cases: NCI-60 one-dose screen, 48 h (100 = growth as untreated, 0 = no growth, -100 = all killed)
Details in all cases: 10 µM unless noted
DU-145 prostate = system: DU-145 prostate
K-562 leukemia = system: K-562 leukemia
MALME-3M melanoma = system: MALME-3M melanoma
MDA-MB-231 breast = system: MDA-MB-231 breast
RXF 393 renal = system: RXF 393 renal
SF-268 CNS = system: SF-268 CNS
SF-295 CNS = system: SF-295 CNS
SF-539 CNS = system: SF-539 CNS
UACC-257 melanoma = system: UACC-257 melanoma
M14 melanoma = system: M14 melanoma
HCT-15 colon = system: HCT-15 colon
HT29 colon = system: HT29 colon
SNB-75 CNS = system: SNB-75 CNS
SNB-19 CNS = system: SNB-19 CNS
U251 CNS = system: U251 CNS
PC-3 prostate = system: PC-3 prostate
SK-MEL-5 melanoma = system: SK-MEL-5 melanoma
UACC-62 melanoma = system: UACC-62 melanoma
SK-MEL-28 melanoma = system: SK-MEL-28 melanoma
LOX IMVI melanoma = system: LOX IMVI melanoma

Row | Structure (SMILES) | growth (DU-145 prostate) | growth (K-562 leukemia) | growth (MALME-3M melanoma) | growth (MDA-MB-231 breast) | growth (RXF 393 renal) | growth (SF-268 CNS) | growth (SF-295 CNS) | growth (SF-539 CNS) | growth (UACC-257 melanoma) | growth (M14 melanoma) | growth (HCT-15 colon) | growth (HT29 colon) | growth (SNB-75 CNS) | growth (SNB-19 CNS) | growth (U251 CNS) | growth (PC-3 prostate) | growth (SK-MEL-5 melanoma) | growth (UACC-62 melanoma) | growth (SK-MEL-28 melanoma) | growth (LOX IMVI melanoma)
1 | C=C(C)[C@@H]1CC[C@]2(CNCCO)CC[C@]3(C)[C@H](CC[C@@H]4[C@@]5(C)CCC(N)[C@@](C)(CO)[C@@H]5CC[C@]43C)[C@@H]12 (stereo not given in full) | 10.3% | -63.2% (active) | -84.2% (active) | -68.4% (active) | 30.2% | 10.1% | -19.6% (active) | -80.5% (active) | -87.1% (active) | -77% (active) | 32.4% | -56.8% (active) | 73.5% | 29.8% | -86.1% (active) | 20.1% | -96.1% (active) | -75.7% (active) | -85.7% (active) | –
2 | O=C1Nc2ccc(Cl)cc2/C1=N/N=C/c1c[nH]c2ccccc12 | 64.2% | 88.4% | 82.8% | 64.3% | 62.7% | 76.2% | 103% | 82.6% | 98.8% | 72% | 66.9% | 86.9% | 58.1% | 86.3% | 70.9% | 93.8% | 87.7% | 43.1% | 102% | 74%
3 | CC(C)OC(=O)OCOP(=O)(OCOC(=O)OC(C)C)C1CCCN(O)C1=O (stereo not given) | 52.5% | 30.3% | 41.1% | 21.8% | 8.56% (active) | 26.5% | 62.8% | 75.5% | 55.2% | 44.4% | 33.4% | 5.87% (active) | 57.6% | 21.5% | 15.2% | 60.5% | 30.9% | 23.6% | 15.2% | 39%
4 | N#Cc1cccc(-c2nc3ccccn3c2NCCN2CCOCC2)c1 | 106% | 97.3% | 108% | 94.6% | 96.3% | 90.3% | 101% | 92.2% | 98.8% | 89.9% | 105% | 92.8% | 71.1% | 100% | 98.2% | 89.5% | 104% | 95.5% | 107% | 92.5%
5 | Cc1nc2ccc(C(=O)NCc3cc(C(=O)O)c(C)o3)cc2nc1C | 105% | 110% | 93.4% | 101% | 97.4% | 91.4% | 102% | 96.2% | 87.2% | 91.4% | 105% | 95.6% | 79.4% | 101% | 96.8% | 90% | 105% | 94.8% | 103% | 94.3%
6 | Clc1ccc2c(NCCCN3CCN(c4nc(-n5ccnc5)nc5ccccc45)CC3)ccnc2c1 | 93.3% | -48.8% (active) | -83.2% (active) | 8.95% (active) | 37.1% | 80% | 61.2% | -83.7% (active) | 87.1% | -24% (active) | -64.6% (active) | -16.2% (active) | 100% | 99.5% | 97.2% | 78.4% | -94.8% (active) | 93.4% | -86.9% (active) | –
7 | C=C1c2c(C)nn(-c3ccc(NC(C)=O)cc3)c2N(C)C23CC1C1(C)c4c(C)nn(-c5ccc(NC(C)=O)cc5)c4N(C)C(C)(CC12)C3 (stereo not given) | 46.8% | 14.9% | 71.1% | 48.4% | 29.9% | 43.8% | 35.6% | 63.1% | 38.4% | 19.6% | 11% | 31.1% | 99% | 43.6% | 33.3% | 22.7% | 19.1% | 37% | 46.9% | –
8 | C=C(C)[C@@H]1CC[C@]2(C(=O)NCC(=O)O)CC[C@]3(C)[C@H](CC[C@@H]4[C@@]5(C)Cc6c([nH]c7ccccc67)C(C)(C)[C@@H]5CC[C@]43C)[C@@H]12 | 93.5% | 72.4% | 107% | 92% | 91.2% | 76.1% | 56.2% | 56.3% | 87.1% | 86.9% | 77.5% | 88.2% | 64.2% | 71.2% | 61.8% | 72.6% | 103% | 79.7% | 92.7% | 99.1%
9 | CNC(=O)c1cc(Oc2ccc3nc(NC(=O)Nc4cc(C(F)(F)F)cc(C(F)(F)F)c4)sc3c2)ccn1 | -39.6% (active) | -2.97% (active) | -57.5% (active) | -53.1% (active) | -24.5% (active) | -25.6% (active) | -81.9% (active) | -80% (active) | -50.8% (active) | -39% (active) | -4.69% (active) | -71.3% (active) | -71.3% (active) | 2.44% (active) | -81.8% (active) | -38.9% (active) | -47.6% (active) | -63.3% (active) | -71% (active) | –
10 | CCOc1ccc(-c2nc3ccc(-c4nc5ccc(N6CCN(C)CC6)cc5[nH]4)cc3[nH]2)cc1OCC | 11.1% | 12.8% | -34.7% (active) | 19.4% | -37.8% (active) | 19.3% | 27.2% | -42.7% (active) | 6.87% (active) | 10% | 63.7% | 19.4% | 6.64% (active) | 8.93% (active) | 4.64% (active) | 17.2% | 8.43% (active) | -14.3% (active) | -27.2% (active) | -74.5% (active)
11 | CS(=O)(=O)c1ccc(-c2nc3cc(Cl)ccc3n2CC(=O)NO)cc1 | 101% | 95.7% | 108% | 93.8% | 94.9% | 89.2% | 98% | 101% | 102% | 93.6% | 102% | 95.6% | 73.7% | 96.4% | 93.1% | 95.7% | 103% | 92.6% | 100% | 97.9%
12 | Oc1[nH]c2ccccc2c1/C=c1/cc2c(c(-c3ccc(F)cc3)n1)=Nc1ccccc1-2 | 9.34% (active) | 2.88% (active) | -54.5% (active) | -4.54% (active) | -57.1% (active) | 15.4% | -19.1% (active) | -65.6% (active) | 20.9% | -36.8% (active) | -18.1% (active) | -41.7% (active) | -2.31% (active) | 25.2% | -57.8% (active) | -14.8% (active) | -38.9% (active) | -56% (active) | -47.3% (active) | -58.1% (active)
13 | Cc1c(C(=O)O[C@H]2[C@@H]3[C@H](C)CC[C@H]3[C@]3(C)O[C@@]2(C2CCCCC2)C[C@H]3OC(=O)CO)ccc2ccccc12 | 58.7% | 7.53% (active) | 42.3% | 33.2% | -31.7% (active) | 16% | 36.8% | 65.6% | 39.8% | 36.2% | 14.2% | -4.24% (active) | 82.6% | 60.8% | 4.41% (active) | 9.25% (active) | 68.6% | 61.3% | 59.7% | –
14 | COc1cc(C2C=C(c3cccc(NC(C)=O)c3)Nc3ncnn32)cc(OC)c1OC (stereo not given) | 2.4% (active) | 23.6% | 25.6% | 16.4% | -28.3% (active) | 36.9% | -58% (active) | -5.24% (active) | 71.2% | 20.4% | 41.4% | 10.9% | 21.9% | 52% | 25.4% | 33.3% | 21.6% | 22.9% | 51.5% | 42.1%
